Only some compounds are listed: those with a hit (about 6.9% of all), similar ones and a draw of the others.
HP1b chromo inh – inhibitors of HP1-beta chromodomain binding to methylated histone tails; 390,000 tested, 0.56% active; AID 540317; AlphaScreen HP1-beta / biotin-H3K9me3 peptide binding; P83916; Potency, µM (highest dose often 114 µM), inactives show top-dose activity change, negative = inhibition, actives largely listed as inhibitors; note: nearly all actives have a fitted effect of over 70% in size
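Compound inhibition of the preformed complex between 50 nM HP1-beta and 50 nM biotinylated H3K9me3 peptide was read by AlphaScreen. Buffer was PBS pH 7.4 with 0.01% Tween-20. Incubations ran 30 min at room temperature, with 10 ug/mL donor/acceptor beads.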
JMJD2A Tudor – blocks the human JMJD2A Tudor domain; AlphaScreen JMJD2A-Tudor / H3K4me3 peptide binding; Potency, µM (top dose mostly 114 µM), for the others: top-dose activity change, negative = inhibition, usual class: inhibitors; 390,000 tested, 4.4% active; note: % is set by controls: 0 for no effect and ±100 for the full control effect; nearly all actives have a fitted effect of over 50% in size
VDR inhibitor – inhibitors of human vitamin D receptor. P11473. VDR-SRC2-3 peptide fluorescence polarization, 2 h. Potency, µM, inactives show max response, negative = inhibition, actives largely listed as inhibitors. 400,000 tested, 0.93% active; note: % is set by controls: 0 for no effect and ±100 for the full control effect
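Compounds are added to VDR with labelled SRC2-3 coactivator peptide and held 2 h at room temperature. Inhibition of the VDR–peptide interaction is then read as a change in fluorescence polarization.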
BAZ2B block – BAZ2B (human) inhibition; Q9UIF8; AlphaScreen BAZ2B-H3K14Ac peptide displacement; Potency, µM (highest dose often 114 µM), without a hit: top-dose activity change, negative = inhibition, usual class: inhibitors; 360,000 tested, 4.4% active; AID 504333; note: % is set by controls: 0 for no effect and ±100 for the full control effect; nearly all actives have a fitted effect of over 60% in size
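Complex of BAZ2B and biotin-H3K14Ac (50 nM apiece) forms over 30 min at RT, then faces library compounds up to 110 uM for another 30 min; AlphaScreen beads added, 20 min dark incubation, luminescence read.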
L3MBTL1 block – blocks human L3MBTL1; AlphaScreen L3MBTL1–H3K9me1 peptide binding; Potency, µM (series often up to 57.1 µM), inactives show at the highest dose activity, negative = inhibition, hits mostly inhibitors; 230,000 tested, 0.66% active; Q9Y468; note: % is set by controls: 0 for no effect and ±100 for the full control effect; nearly all actives have a fitted effect of over 60% in size
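L3MBTL1 50 nM + b-AHA-H3(1-15)K9me1 75 nM, 30 min RT; compound added, 30 min RT; streptavidin donor/Ni-chelate acceptor beads 10 ug/mL each final, 30 min RT dark; AlphaScreen read.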
PLK1 PBD inh – blocks phosphopeptide binding to human PLK1 polo-box domain; P53350; Plk1 PBD binding of FITC phosphopeptide, fluorescence polarization; Potency, µM, for the others: max response, negative = inhibition, actives largely listed as inhibitors; 360,000 tested, 2.8% active; AID 720504; note: series mostly up to about 57 µM; % is set by controls: 0 for no effect and ±100 for the full control effect; nearly all actives have a fitted effect of over 65% in size
* marks the source's active call; other numbers are inactive results; ? = inconclusive; nt = not tested or not shown; [ ] = dose if it differs, or a comment. Calls come from the whole dose curve; as a rule, active = well fitted curve in the direction sought with a large enough effect; inconclusive = small, poorly fitted or top-dose-only effect, or another doubt; inactive = no such curve, though single readings can be large; an effect the other way counts as inactive or inconclusive. Potency is the fitted concentration of half-maximal effect.

SMILES	HP1b chromo inh	JMJD2A Tudor	VDR inhibitor	BAZ2B block	L3MBTL1 block	PLK1 PBD inh
CCOC(=O)c1c2c(n(Cc3ccccc3)c1C)C(=O)C(=O)c1ccccc1-2	25µM*	7.1µM*	50µM*	nt	nt	-7%
O=C(c1ccc(Cl)c(S(=O)(=O)N2CCCCC2)c1)N1CCN(c2ccccc2)CC1	-6%	-34%	-4%	-28%	nt	-4%
COc1ccc(OC(C)C(=O)Nc2ccccc2F)cc1 (stereo not drawn)	32%	17%	-7%	3%	11%	3%
Cc1cccc(Nc2nc(-c3cccs3)cs2)n1	-22%	-23%	15%	-32%	-6%[11.4 µM]	-10%
O=C(NCc1ccccc1)c1ccc2c(c1)sc1nc(-c3ccc(F)cc3)cn12	67%	-14%	12%	-14%	nt	nt
COc1cc(Cl)cc(C(c2c(C(=O)O)[nH]c3ccccc23)c2c(C(=O)O)[nH]c3ccccc23)c1O	14%	-18%	?	-10%	0%	24µM*
CC1Cc2cc(S(=O)(=O)NCc3ccc(N(C)C)cc3)ccc2N1C(=O)C1CCC1 (stereo not drawn)	-21%	45µM*	-5%	35µM*	nt	nt
CO[C@H]1CN(C)C(=O)c2ccc(NC(=O)C3CCC3)cc2OC[C@H](C)N(Cc2ccc(F)cc2)C[C@@H]1C	nt	nt	nt	nt	nt	-7%
